# Test results: paper PMC4336329 (PLoS ONE, 2015)
# Out of some 310,000 compounds screened, about 2,200 (0.71%) showed an effect of 50% or more. Effects have a minus sign here. The list comes from a sample in which strong results are over-represented; it also holds similar structures and randomly drawn compounds.
# Target: human ether-à-go-go-related gene (hERG) potassium channel (human, UniProt Q12809)
# Test: primary screen, population patch clamp on CHO cells stably expressing hERG; higher = less effect of the substance
# Sequence of human ether-à-go-go-related gene (hERG) potassium channel (Q12809 whole entry, looked up): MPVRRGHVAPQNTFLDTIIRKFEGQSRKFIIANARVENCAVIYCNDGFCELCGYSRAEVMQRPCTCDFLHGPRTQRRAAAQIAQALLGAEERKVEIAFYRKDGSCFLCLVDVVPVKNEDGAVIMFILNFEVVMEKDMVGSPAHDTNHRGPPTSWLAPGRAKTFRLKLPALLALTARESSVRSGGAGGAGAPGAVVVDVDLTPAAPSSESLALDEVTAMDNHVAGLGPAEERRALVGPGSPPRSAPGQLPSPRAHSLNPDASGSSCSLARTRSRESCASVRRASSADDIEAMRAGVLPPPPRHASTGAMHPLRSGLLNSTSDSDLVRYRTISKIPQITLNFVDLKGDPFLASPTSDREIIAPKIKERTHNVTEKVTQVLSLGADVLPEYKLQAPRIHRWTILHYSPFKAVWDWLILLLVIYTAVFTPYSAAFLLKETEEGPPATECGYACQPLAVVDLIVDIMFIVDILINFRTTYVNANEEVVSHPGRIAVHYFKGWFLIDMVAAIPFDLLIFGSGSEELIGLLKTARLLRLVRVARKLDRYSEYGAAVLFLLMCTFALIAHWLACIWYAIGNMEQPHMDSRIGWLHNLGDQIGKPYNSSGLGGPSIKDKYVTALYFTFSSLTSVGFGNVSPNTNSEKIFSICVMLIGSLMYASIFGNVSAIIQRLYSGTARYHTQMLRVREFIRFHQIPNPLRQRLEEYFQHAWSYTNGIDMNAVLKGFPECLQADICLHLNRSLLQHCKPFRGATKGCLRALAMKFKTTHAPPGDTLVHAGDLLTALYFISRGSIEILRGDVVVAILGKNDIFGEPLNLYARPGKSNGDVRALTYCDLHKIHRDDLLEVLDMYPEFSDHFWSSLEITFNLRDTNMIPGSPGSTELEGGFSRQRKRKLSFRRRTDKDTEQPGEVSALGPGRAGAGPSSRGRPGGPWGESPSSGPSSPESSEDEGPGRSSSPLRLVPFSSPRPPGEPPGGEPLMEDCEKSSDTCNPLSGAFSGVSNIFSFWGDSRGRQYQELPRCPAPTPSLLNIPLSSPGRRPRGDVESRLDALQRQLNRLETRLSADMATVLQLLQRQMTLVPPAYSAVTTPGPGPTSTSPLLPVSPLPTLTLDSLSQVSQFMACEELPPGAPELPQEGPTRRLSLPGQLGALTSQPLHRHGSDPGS
row,Compound,"hERG current change (%, negative = inhibition) at 1uM"
1,O=C(NCCc1ccccc1)C(=O)Nc1ccc([N+](=O)[O-])cc1,11%
2,OCC1(CCc2ccccc2)CCN(Cc2ccc3nsnc3c2)CC1,-69.1%
3,Cc1c(CCOC(=O)c2ccc([N+](=O)[O-])cc2)sc[n+]1CC(=O)c1ccccc1.[Br-],-6.66%
4,OCC1(CCc2ccccc2)CCCN(CCCc2ccccc2)C1 (stereo not drawn),-57.6%
5,COc1cc(CN2CCC(C)CC2)ccc1OCc1ccccc1.O=C(O)C(=O)O,-3.21%
6,COc1ccc(S(=O)(=O)NCC2CCCN(C(=O)c3cccnc3C)C2)cc1 (stereo not drawn),14%
7,O=C(NCCCN1CCCC1=O)C1CCN(S(=O)(=O)c2cccc(C(F)(F)F)c2)CC1,23.6%
8,COc1ccc(CNCCc2ccc(Cl)cc2Cl)cc1,13.2%
9,COc1cccc(CCN2CCC(CNS(=O)(=O)c3cc(-c4cc(C)no4)ccc3C)CC2)c1,-20.1%
10,O=C(NCCN1CCN(Cc2ccc([N+](=O)[O-])cc2)CC1)C(=O)Nc1ccccc1,-53.8%
11,CCC(=O)N1CCN(c2ccc(Cl)cc2NC(=O)c2cccc([N+](=O)[O-])c2)CC1,-32%
12,Cc1ccc(NC(=O)c2cc(C)on2)cc1,6.42%
13,Cc1ccc2nc(NC(=O)C3CCCN(S(=O)(=O)c4cccnc4)C3)sc2c1 (stereo not drawn),7.66%
14,O=C(c1cc([N+](=O)[O-])ccc1N1CCCCC1)N1CCCCC1,-6.51%
15,Cc1cc(C)nc(OC(C(=O)O)C(OCCC(C)C)(c2ccccc2)c2ccccc2)n1 (stereo not drawn),10.8%
16,CCCN1C2CCCC1CC(NC(=S)Nc1cc(C)cc(C)c1)C2 (stereo not drawn),-81.4%
17,Cc1ccc(C)c(NC(=S)NCCSc2ccc(Cl)cc2)c1,11.9%
18,CCOc1ccc(C(=O)NCC(=O)N2CCN(C/C=C/c3ccccc3)CC2)cc1OCC,-1.35%
19,CCOC(=O)c1c(NC(=O)C2C3C=CC(C3)C2C(=O)O)sc2c1CCC(CC)C2 (stereo not drawn),14%
20,O=C(c1ccco1)N1CCN(C(=O)c2ccc(-c3ccc(Cl)cc3)o2)CC1,-67.5%
21,Cc1ccc2nc(-c3ccccc3)nc(SC(C)C(=O)NCc3cccs3)c2c1 (stereo not drawn),16.6%
22,Nc1nc(CN2CCN(Cc3ccccc3)CC2)nc(Nc2ccc3c(c2)OCCO3)n1,-52.3%

row,Compound,"hERG current change (%, negative = inhibition) at 1uM"
1,O=C(NCC1CCCO1)c1cccc2ccccc12 (stereo not drawn),17.8%
2,CCCc1[nH]n(-c2nc3ccccc3s2)c(=O)c1C=NCCCN(CC)CC,-57.6%
3,CCOC1(OCC)N=C(N)C2(C#N)C(c3cccc(OC)c3OC)C12C#N (stereo not drawn),3.32%
4,CC1(c2nnc(-c3cccc(Cl)c3)o2)CC(c2cccc([N+](=O)[O-])c2)=NO1 (stereo not drawn),16.3%
5,CCOc1ccc(NC(=O)CN2CCN(CC(=O)Nc3ccc4c(c3)OCO4)CC2)cc1,-80.9%
6,O=C(CCCc1ccccc1)Nc1ccnn1C1CCN(Cc2ccccc2)CC1,-18.8%
7,COc1ccccc1CN1CCNC(=O)C1CC(=O)N(C)Cc1nc(C)cs1 (stereo not drawn),17.2%
8,O=C(/C=C/c1cccnc1)c1cc(F)ccc1O,8.59%
9,COc1ccc(C)cc1NC(=O)CCN1CCN(C/C=C/c2ccccc2)CC1,-70.9%
10,O=C(CN1C(=O)/C(=C\c2ccccc2Cl)Oc2ccccc21)NCc1cccnc1,5.85%
11,CCCc1cc(C(=O)N2CCCC(N3CCN(c4ccccc4C)CC3)C2)n(C)n1 (stereo not drawn),3.48%
12,Cc1cc(C)nc(/N=C(\N)Nc2ccc(OCc3ccccc3)cc2)n1,-28.8%
13,Fc1ccccc1NC(=S)N1CCN(C/C=C/c2ccccc2)CC1,7.89%
14,c1ccc(-c2nnc3sc(-c4csc5c4CCCC5)nn23)cc1,4.3%
15,Cc1ccc2c(Cn3ccnc3)cc(=O)oc2c1C,15.6%
16,COc1ccc(-c2cc3ccc(OCC(=O)NCC4CCC(C(=O)O)CC4)cc3oc2=O)cc1 (stereo not drawn),5.49%
17,CCN(CC)CCCN1C(=O)CSC1c1ccc([N+](=O)[O-])cc1.Cl (stereo not drawn),-74.4%
18,CCN(CC(=O)Nc1c(F)cccc1F)C(=O)c1ccc2ncsc2c1,12.3%
19,Cc1ccc(C(=O)NC2CCN(S(=O)(=O)c3ccc(F)cc3)CC2)cc1,9.73%
20,Cc1ccc(NC(=O)c2ccc(CSc3nnc(C)s3)cc2)c(C)c1,9.08%
21,O=C1CCN(CCCc2ccccc2)CCN1[C@H](CO)Cc1ccccc1,-12%
22,COc1ccc(C(=O)NC2CC3CCCC(C2)N3CC(C)C)cc1OC (stereo not drawn),8.35%

row,Compound,"hERG current change (%, negative = inhibition) at 1uM"
1,O=C(CN1CCN(C/C=C/c2ccccc2)CC1)NCc1ccc(Cl)cc1,-72.5%
2,S=C(Nc1ccc2snnc2c1)N1CCN(c2ccccn2)CC1,10%
3,Cc1nnc(SCc2nnc(-c3ccccc3Br)o2)s1,18.8%
4,Br.CC(C)(C)c1ccc(CN2C3=NCCCN3c3ccccc32)cc1,-79.7%
5,Cc1ccc(NC(=S)NCCc2ccc(Cl)cc2)c(C)c1,12.4%
6,CCOc1ccc(CN2CCN(Cc3cnc(-c4ccccc4)s3)CC2CCO)cc1 (stereo not drawn),-90.1%
7,CCC(=O)N(CC)c1nc(-c2cc(OC)ccc2OC)cs1,12.9%
8,COc1ccc(CCNC(=O)/C=C/c2ccc3ccccc3n2)cc1OC,10.9%
9,CCCCCn1c(CN2CCN(Cc3ccccc3)CC2)nc2c1c(=O)[nH]c(=O)n2C,-72.5%
10,Cc1c(C2N3CC4(C)CN2CC(C)(C3)C4=O)c2ccccc2n1C (stereo not drawn),-15.5%
11,O=S(=O)(c1ccccc1Cl)N1CCC(Cc2ccccc2)CC1,13.5%
12,CC(C)OCCCNC(=O)c1c(N)n(CC2CCCO2)c2nc3ccccc3nc12 (stereo not drawn),6.34%
13,CCOc1ccc(NC(=O)COc2ccc(C(=O)NCCc3ccccc3)cc2)cc1,3.64%
14,O=C(COc1ccc(Cl)cc1)NCc1nnc(SCC(=O)Nc2ccccc2)o1,1.01%
15,CC(C)CCN(C(=S)Nc1cccc(C(F)(F)F)c1)C(C)c1ccccn1 (stereo not drawn),10.7%
16,CC(=O)c1ccc(NC(=O)Cc2ccsc2)cc1,14.1%
17,CC(OC(=O)c1ccccc1NCCO)C(=O)Nc1ccc(S(=O)(=O)N2CCOCC2)cc1 (stereo not drawn),11.6%
18,CCN(CC(=O)Nc1ccc(NC(C)=O)cc1)C(=O)COc1ccccc1-c1ccccc1,12%
19,CC(=O)c1cccc(NC(=O)/C(=C/c2ccco2)NC(=O)c2ccco2)c1,10.1%
20,Cc1cc(S(=O)(=O)Nc2ccc(C(=O)NCCCN3CCOCC3)cc2)ccc1F,19.8%
21,COc1cc(/C=N/NC(=O)c2ccc(N(C)S(=O)(=O)c3ccccc3)cc2)cc(OC)c1OC,10.6%
22,O=C(CN1CCN(CC(=O)Nc2ccc3c(c2)OCO3)CC1)Nc1ccc(F)cc1,-83.5%

row,Compound,"hERG current change (%, negative = inhibition) at 1uM"
1,CC(=O)NC1CC2CCCC(C1)N2Cc1ccc(C)cc1 (stereo not drawn),-10.4%
2,CCN1CCCC1CNC(=O)c1cc2ccc(OC)cc2[nH]1 (stereo not drawn),5.34%
3,COc1cc(C2C(C(=O)c3cccs3)=C(O)C(=O)N2c2cc(C)on2)ccc1O (stereo not drawn),2.84%
4,COc1ccc(NC(=O)NCCN2CCc3ccccc3C2)cc1,-1.55%
5,CC1CCC(C(C)C)C(OC(=O)C[n+]2cc(-c3ccc(Cl)cc3)n3c2CCC3)C1.[Cl-] (stereo not drawn),-25.6%
6,COc1ccc(Cl)cc1NC(=O)CSc1nnc(Cc2cccn2C)n1-c1ccc(F)cc1,2.71%
7,COc1ccc2[nH]c(C(=O)NCc3ccccc3)c(C)c2c1.Cl,10.3%
8,Cc1ccccc1OCC(=O)Nc1ccccc1C(=O)NC1CC1,8.41%
9,COC(=O)c1c(NC(=O)CN2CCN(Cc3ccc4c(c3)OCO4)CC2)sc(C)c1C.O=C(O)C(=O)O,5.45%
10,NC(=O)NCc1ccc(F)cc1,4.8%
11,O=C(O)c1nn(-c2cccc(C(F)(F)F)c2)ccc1=O,15.1%
12,OCC1(CCOc2ccccc2)CCN(Cc2cc(Cl)ccc2O)CC1,-0.875%
13,COc1cccc(C(=O)NC2CCCN(C3Cc4ccccc4C3)C2)c1OC (stereo not drawn),0.941%
14,CCOC(=O)C1(Cc2ccccc2)CCN(Cc2ccc(C)s2)CC1,-2.06%
15,Fc1ccc(-c2n[nH]c(=S)c3ccccc23)cc1,9.98%
16,CCOc1ccccc1N1CCN(C(=O)c2cccc(S(=O)(=O)N3CCOCC3)c2)CC1,10.8%
17,CCCN1CCC(N2CCN(c3ccc([N+](=O)[O-])cc3)CC2)CC1,-62.7%
18,CCn1ccnc1CN1CCCC(CO)(Cc2cccc(OC)c2)C1 (stereo not drawn),-1.48%
19,CC(C)Sc1nnc(-c2ccc(S(=O)(=O)N3CCOCC3)cc2)n1C,7.81%
20,COc1ccccc1N1CCN(CCN(C(=O)C2CCCCC2)c2ccccn2)CC1.O=C(O)/C=C\C(=O)O,4.2%
21,CCOc1ccc(CN2CCN(Cc3cccc4c3OCO4)CC2CCO)cc1 (stereo not drawn),-64.9%
